Values joined by “and” are separate entries in the source; they are usually repeats but may differ in a detail not shown here. Identical values can stand only once. Records with an inconclusive call do not appear. A call without a number means that no potency is given here. The source holds several records for some structures; these can differ, active in one and inactive in another. Active and inactive are the calls of the source. Unless noted, the call rests on the fitted dose curve.

Progesterone receptor (Homo sapiens), sequence (P06401 whole entry, looked up): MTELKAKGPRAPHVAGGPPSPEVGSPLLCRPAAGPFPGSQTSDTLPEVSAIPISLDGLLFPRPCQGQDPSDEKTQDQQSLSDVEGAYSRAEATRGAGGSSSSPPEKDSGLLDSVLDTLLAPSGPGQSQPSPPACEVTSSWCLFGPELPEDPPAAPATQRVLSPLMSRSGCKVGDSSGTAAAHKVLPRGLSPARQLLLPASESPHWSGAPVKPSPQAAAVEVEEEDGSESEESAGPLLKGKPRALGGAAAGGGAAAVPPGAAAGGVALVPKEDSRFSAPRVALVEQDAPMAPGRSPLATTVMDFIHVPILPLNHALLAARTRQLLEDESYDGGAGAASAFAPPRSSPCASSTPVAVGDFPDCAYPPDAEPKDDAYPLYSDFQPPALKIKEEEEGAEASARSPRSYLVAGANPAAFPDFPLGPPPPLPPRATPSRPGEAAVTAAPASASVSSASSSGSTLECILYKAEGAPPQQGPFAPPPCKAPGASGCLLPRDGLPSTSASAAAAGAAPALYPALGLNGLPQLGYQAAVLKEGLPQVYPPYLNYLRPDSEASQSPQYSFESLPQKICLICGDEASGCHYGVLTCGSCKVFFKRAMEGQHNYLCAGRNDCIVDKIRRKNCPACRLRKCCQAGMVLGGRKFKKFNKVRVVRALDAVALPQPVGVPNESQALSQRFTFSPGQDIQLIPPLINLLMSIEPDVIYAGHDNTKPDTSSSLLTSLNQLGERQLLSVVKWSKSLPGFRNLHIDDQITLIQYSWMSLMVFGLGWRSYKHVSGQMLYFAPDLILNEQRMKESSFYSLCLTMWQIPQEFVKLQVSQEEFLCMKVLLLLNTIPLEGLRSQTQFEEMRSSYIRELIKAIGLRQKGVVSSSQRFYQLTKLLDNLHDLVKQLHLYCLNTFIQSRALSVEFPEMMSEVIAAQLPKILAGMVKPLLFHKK

The target in one assay is Progesterone receptor (Homo sapiens) (UniProt P06401). As to the kind of experiment: qHTS assay to identify small molecule agonists of the progesterone receptor (PR) signaling pathway (AID 1346784). Further: nearly all actives have a fitted effect of over 30% in size. Conditions: PR-UAS-bla HEK293T, beta-lactamase FRET ratio, 16 h; series mostly up to 92.4 µM; activation: at the top concentration. In outline:
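HEK 293T PR-UAS-bla reporter cells, 2% charcoal-stripped FBS; 6 hr settle at 37C/5% CO2, compound (DMSO) 16 hr, LiveBLAzer B/G FRET substrate 2 hr RT, fluorescence intensity read.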
(In general: Quantitative high-throughput screening tests each substance at several concentrations.)
As for `Cc1ccc(OP(=O)(Oc2ccc(C)cc2)Oc2ccc(C)cc2)cc1`, the Potency entry is “inactive”. `CCC(C)(c1ccc(O)cc1)c1ccc(O)cc1`: the Potency entry is “inactive”. Still for that read-out and setting: the entry for `O=C(O)C(F)(F)C(F)(F)C(F)(F)C(F)(F)C(F)(F)C(F)(F)C(F)(F)F` is “inactive”. Regarding `c1ccc(-c2cccc(-c3ccccc3)c2)cc1`, the Potency result is “inactive”. `CC(C)(OOC(C)(C)c1ccccc1)c1ccccc1`: the Potency entry was “inactive”. For `CCOc1cc(Oc2ccc(C(F)(F)F)cc2Cl)ccc1[N+](=O)[O-]`, the Potency result was “inactive”. The same measure, in the same setting: the entry for `O=C(NC(=O)c1c(F)cccc1F)Nc1ccc(Cl)cc1` is “inactive”. As for `CCOCN(C(=O)CCl)c1c(C)cccc1CC`, the “activation” value is 12.5% (inactive). Regarding `c1cc(OCC2CO2)ccc1Cc1ccc(OCC2CO2)cc1` (stereo unspecified), the Potency result was “inactive”. Take `Nc1ccc(Cl)c(Cl)c1`: the Potency entry was “inactive”. Still for that read-out and setting: next, `CCC(CC)Nc1c([N+](=O)[O-])cc(C)c(C)c1[N+](=O)[O-]`: “inactive”. Consider `CCCCNC(=O)n1c(NC(=O)OC)nc2ccccc21`, for which the “activation” value is -4.1% (inactive). Regarding `CC1(C)C(C=C(Cl)Cl)C1C(=O)OC(C#N)c1cccc(Oc2ccccc2)c1` (stereo unspecified), the Potency entry was “inactive”. On the same count and under the same terms, the entry for `CCCCCCCCC(=O)NCc1ccc(O)c(OC)c1` is “inactive”. The same measure, in the same setting: next, `Cc1c(COC(=O)[C@@H]2[C@H](/C=C(\Cl)C(F)(F)F)C2(C)C)cccc1-c1ccccc1`: “inactive”; `CC(C)c1ccc(CO)cc1`: “inactive”; `COc1ccc(C(CN(C)C)C2(O)CCCCC2)cc1` (stereo unspecified): “inactive”.

On to `CCOC(=O)C(C)OC(=O)c1cc(Oc2ccc(C(F)(F)F)cc2Cl)ccc1[N+](=O)[O-]` (stereo unspecified), for which the Potency result was “inactive”. Consider `c1ccc(P(c2ccccc2)c2ccccc2)cc1`, for which the Potency result is “inactive”. In the case of `Oc1c(Cl)c(Cl)c(Cl)c(Cl)c1Cl`, the “activation” value was 10.3% [at 42.5 µM] (inactive). Turning to `Oc1cc(Cl)c(Cl)cc1Cl`, the Potency entry is “inactive”. For `N#Cc1cc(Br)c(O)c(Br)c1`, the “activation” value is 6.48% (inactive). `Cc1ccc2c(c1N)C(=O)c1ccccc1C2=O`: the Potency entry is “inactive”.

For another assay the target is unchanged. As to the kind of experiment: qHTS assay to identify small molecule antagonists of the progesterone receptor (PR) signaling pathway (AID 1346795; active means well fitted inhibition curve with a large enough effect in the signal ratio in the repeat runs, not every such curve was filed as active; the % refers to the signal ratio; further: potency means the concentration at half of the fitted maximal effect). Conditions: PR-UAS-bla HEK293T, beta-lactamase FRET ratio, 16 h; series mostly up to 92.4 µM; activity change, negative = inhibition: at the top concentration. In outline: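 Beta-lactamase reporter, HEK293T PR-UAS-bla line; 2% charcoal-stripped FBS; 6 hr pre-incubation, 37C/5% CO2. Compound + R5020 1 nM final, 16 hr. LiveBLAzer B/G FRET substrate, 2 hr RT; fluorescence intensity read.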
On to `COP(=O)(OC)OC`, for which the “activity change, negative = inhibition” value was 0.964% (inactive).

`Cc1ccc(OP(=O)(Oc2ccc(C)cc2)Oc2ccc(C)cc2)cc1`: the Potency was 15.4 µM (active).

Turning to `CCC(C)(c1ccc(O)cc1)c1ccc(O)cc1`, the Potency was 4.32 µM (active).

As to `O=C(O)C(F)(F)C(F)(F)C(F)(F)C(F)(F)C(F)(F)C(F)(F)C(F)(F)F`, the Potency result is “inactive”. With `CCOc1cc(Oc2ccc(C(F)(F)F)cc2Cl)ccc1[N+](=O)[O-]`, the Potency is 15.5 µM (active) and 13.7 µM (active). Turning to `O=C(NC(=O)c1c(F)cccc1F)Nc1ccc(Cl)cc1`, the Potency result is “inactive”.

Take `C#C[C@]1(O)CC[C@H]2[C@@H]3CCC4=CC(=O)CC[C@]4(C)[C@H]3CC[C@@]21C`: the “activity change, negative = inhibition” value was 13.6% (inactive).

Turning to `Nc1ccncc1`, the Potency result was “inactive”. The same measure, in the same setting: the entry for `Cc1ccccc1[N+](=O)[O-]` is “inactive”; for `O=Cc1ccco1` it is “inactive”; for `CCOc1cc(C=O)ccc1O` it is “inactive”. As for `COc1ccc(C=O)cc1`, the Potency result is “inactive”. Same read-out and setting: next, `c1ccc(NNc2ccccc2)cc1`: “inactive”; `CCCCCCCCC(=O)NCc1ccc(O)c(OC)c1`: 48.6 µM (active). Consider `Cc1c(COC(=O)[C@@H]2[C@H](/C=C(\Cl)C(F)(F)F)C2(C)C)cccc1-c1ccccc1`, for which the “activity change, negative = inhibition” value was -27.6% (inactive). As for `CC(C)c1ccc(CO)cc1`, the Potency result is “inactive”. On the same count and under the same terms, next, `CCCCCCCCCCCOC(=O)c1ccccc1C(=O)OCCCCCCCCCCC`: “inactive”. Consider `N#CC(Br)Br`, for which the “activity change, negative = inhibition” value was 8.96% (inactive). Still for that read-out and setting: the figure for `COc1ccc(C(CN(C)C)C2(O)CCCCC2)cc1` (stereo unspecified) is 7.87% (inactive).

`C=CCN(CC=C)C(=O)C(Cl)Cl`: the Potency entry was “inactive”.

Turning to `CCOC(=O)C(C)OC(=O)c1cc(Oc2ccc(C(F)(F)F)cc2Cl)ccc1[N+](=O)[O-]` (stereo unspecified), the Potency was 30.5 µM (active). On the same count and under the same terms, next, `CCCCC(CC)COC(=O)c1ccc(C(=O)OCC(CC)CCCC)c(C(=O)OCC(CC)CCCC)c1` (stereo unspecified): “inactive”; `Oc1c(Cl)c(Cl)c(Cl)c(Cl)c1Cl`: 59.9 µM (active) and 48.6 µM (active). Take `Oc1cc(Cl)c(Cl)cc1Cl`: the Potency was 60.6 µM (active) and inactive and 54.5 µM (active).

Consider `NNC(=S)NN`, for which the Potency is 62.8 µM (active) and 54.5 µM (active). `O=P(O)(O)CCCl`: the Potency entry was “inactive”. Regarding `Nc1ccc(-c2ccccc2)cc1`, the Potency is 1.99 µM (active). Same read-out and setting: the entry for `N#Cc1cc(Br)c(O)c(Br)c1` is “inactive”.

The values are drawn from PubChem BioAssay (Tox21).
